For 13 compounds, Potency and outcome results are on record in PubChem BioAssay (NCATS).

The nature of assay [1]: High Content Imaging Cell-Based qHTS for Inhibitors of the mTORC1 Signaling Pathway in MEF (Tsc2-/-, p53-/-) Cells (AID 2666).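 Also: percent of cells scored positive for phospho-rpS6 Ser235/236 immunostaining by imaging.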 Also: potency is read from the fitted curve at half-maximal effect. Summed up:
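Phospho-rpS6 (Ser235/236) immunofluorescence, normalized and scored as % positive cells using rapamycin and DMSO controls, was read in empty-vector Tsc2-/-, p53-/- MEFs after 24 h compound exposure at 37 C; propidium iodide counted cells.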
Background: Quantitative high-throughput screening tests each substance at several concentrations.

Assay [2] is described as follows: High Content Imaging Cell-Based qHTS for Inhibitors of the mTORC1 Signaling Pathway in MEF Cells (AID 2667). Also: potency is read from the fitted curve at half-maximal effect. Summed up:
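WT MEFs (Tsc2-/-, p53-/- re-expressing Tsc2), in DMEM + 10% FBS, were treated with compound for 24 h at 37 C. Cells were then fixed and stained for phospho-rpS6 Ser235/236 with propidium iodide as cell count. Values are % positive cells, with thresholds set against rapamycin-treated cells.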

Assay [3] concerns the target Ubiquitin carboxyl-terminal hydrolase 2 (Homo sapiens) (UniProt O75604). Nature of the assay: qHTS Validation Assay for Inhibitors of Ubiquitin-specific Protease USP2a Using CHOP2 as the Reporter (AID 463106). Summed up:
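USP2 core (10 nM final) was preincubated with compound 30 min at RT in pH 8.0 Tris/CaCl2/beta-ME/CHAPS buffer. Ub-CHOP2 and reporter substrate (25 nM final each) were then added, with fluorescence (Ex 485/Em 531) read after 60 min. Data were normalized to NEM full inhibition and fitted to concentration-response curves.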

Assay [4] concerns the target DNA polymerase III PolC-type (Bacillus subtilis (strain 168)) (UniProt P13267). Nature of the assay: qHTS Validation Assay for the Inhibitors of DNA Replication in Gram-Positive Bacteria (AID 485295). Also: potency is read from the fitted curve at half-maximal effect. Summed up: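 PicoGreen fluorescence (ex 480–485/em 535–540 nm) reports dsDNA synthesized on ssM13Gori template with dNTPs/NTPs. Enzyme: holoenzyme rebuilt from purified PolC, beta subunit, SSB and primase. Compound preincubated before substrate addition; RT throughout.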

The target of assay [5] is Tumor susceptibility gene 101 protein (Homo sapiens) (UniProt Q99816). Nature of the assay: qHTS Validation Assay for Iinhibitors of HIV-1 Budding by Blocking the Interaction of PTAP/TSG101 (AID 485342; calls by dose curve). Summed up: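 FP read-out: FITC-PTAP peptide, 50 nM final, binding Tsg101 binding domain, 10 uM final; 20 min r.t.; 10 mM HEPES pH 7.5, 0.15 M NaCl, 0.01% Tween 20, 3 mM EDTA, 0.1 mM TCEP.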
Sequence of Tumor susceptibility gene 101 protein (Homo sapiens) (Q99816 whole entry, looked up, the tested form may be a part): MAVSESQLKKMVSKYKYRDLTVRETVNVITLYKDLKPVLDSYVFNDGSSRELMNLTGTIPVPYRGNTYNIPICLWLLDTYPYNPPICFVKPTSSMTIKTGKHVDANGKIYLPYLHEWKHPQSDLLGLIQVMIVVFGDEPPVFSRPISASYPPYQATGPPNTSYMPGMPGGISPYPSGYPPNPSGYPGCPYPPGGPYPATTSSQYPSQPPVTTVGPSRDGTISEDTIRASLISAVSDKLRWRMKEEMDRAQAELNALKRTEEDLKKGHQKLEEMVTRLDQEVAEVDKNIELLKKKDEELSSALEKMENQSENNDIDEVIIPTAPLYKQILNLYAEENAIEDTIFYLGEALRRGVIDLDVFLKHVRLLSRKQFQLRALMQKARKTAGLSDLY

The target of assay [6] is Beta-2 adrenergic receptor (Homo sapiens) (UniProt P07550). Nature of the assay: qHTS validation assay of beta-arrestin-biased ligands of beta2-adrenergic receptor (AID 485366). Summed up:
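Tango cells (recombinant beta2-AR with recombinant beta-arrestin; recruitment releases tTA driving luciferase) were treated with compounds titrated up to 46 microM for 18 hr at 37 degrees C. Luminescence gave %Activity, and concentration-response curves were curve-classified.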

The target in assay [7] is ATP-dependent 6-phosphofructokinase (Trypanosoma brucei brucei) (UniProt O15648). Nature of the assay: qHTS Validation Assay to Find Inhibitors of T. brucei phosphofructokinase (AID 485368). Summed up: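 Compounds (up to 57 uM, titration series) were pinned into substrate buffer, then 1.25 nM PFK added; after 45 min at room temperature, ADP product was quantified by ADP-Glo luminescence and concentration-response curves fitted.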
Sequence of ATP-dependent 6-phosphofructokinase (Trypanosoma brucei brucei) (O15648 whole entry, looked up): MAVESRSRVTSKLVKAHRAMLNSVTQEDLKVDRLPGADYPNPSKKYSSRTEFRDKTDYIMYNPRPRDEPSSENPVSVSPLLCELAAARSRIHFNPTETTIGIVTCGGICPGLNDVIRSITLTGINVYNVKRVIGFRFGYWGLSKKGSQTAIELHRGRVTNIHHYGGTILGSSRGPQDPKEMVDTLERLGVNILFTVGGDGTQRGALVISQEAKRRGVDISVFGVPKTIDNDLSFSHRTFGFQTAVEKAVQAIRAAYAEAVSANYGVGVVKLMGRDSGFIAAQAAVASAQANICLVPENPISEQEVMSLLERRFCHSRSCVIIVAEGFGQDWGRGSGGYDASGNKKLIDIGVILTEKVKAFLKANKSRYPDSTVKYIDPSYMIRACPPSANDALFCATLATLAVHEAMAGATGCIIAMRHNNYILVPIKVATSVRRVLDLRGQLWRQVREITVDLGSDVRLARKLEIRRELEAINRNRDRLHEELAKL

The nature of assay [8]: Quantitative high throughput screen for delayed death inhibitors of the malarial parasite plastid, 96 hour incubation (AID 488745). Also: nearly all actives have a fitted effect of over 70% in size. Also: potency is read from the fitted curve at half-maximal effect. Summed up:
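Luciferase-expressing P. falciparum in erythrocytes (2% hematocrit, 0.1% parasitemia) incubated with compound for 96 h at 37 C, 5% CO2, in RPMI 1640 with 0.5% Albumax. Growth inhibition read as decreased luminescence.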

In assay [9] the target is Flap endonuclease 1 (Homo sapiens) (UniProt P39748). The assay can be described thus: qHTS Validation Assay for the Inhibitors of Human Flap endonuclease 1 (FEN1) (AID 488816). Summed up:
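Human FEN1 (10 nM) preincubated 15 min at room temperature with compounds, then flap DNA substrate added at 50 nM final. Fluorescence read at 0 and 15 min; concentration-response fitted with four-parameter Hill equation.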

Assay [10] can be described thus: Cytometry Cell-Based qHTS for Inhibitors of the mTORC1 Signaling Pathway in MEF cells (AID 2668). Also: potency is read from the fitted curve at half-maximal effect. Summed up: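 Read-out: phospho-rpS6 Ser235/236 immunofluorescence normalized to propidium iodide intensity, scored as % active cells against a rapamycin (7.5 nM) threshold. Cells: Tsc2-/-, p53-/- MEFs stably expressing WT Tsc2, compound-treated 24 hrs at 37 degree Celsius.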

Assay [11] is described as follows: Validation screen for small molecules that induce DNA re-replication in MCF 10A normal breast cells (AID 463097). Also: nearly all actives have a fitted effect of over 60% in size. Also: potency is read from the fitted curve at half-maximal effect. Summed up: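 250 MCF 10A cells/well; compound pin-transferred; 48 hr, 37 C, 5% CO2; Hoechst 40 min; imaged 405/500-530 nm. Hits = more high-intensity nuclei.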
Assay [12] is described as follows: qHTS Validation Assay to Find Inhibitors of Chronic Active B-Cell Receptor Signaling (AID 485345; active = well fitted curve in the direction sought with a large enough effect in the main read-out, with a control signal flat, not every such curve was filed as active). Summed up: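 TMD8 ABC-DLBCL cells stably carrying doxycycline-inducible IkappaBalpha–green luciferase fusion plus unfused red luciferase; compounds 46 uM to 3 nM, 4 h at 37C with doxycycline. Corrected green/red luminescence ratio normalized to 10 uM MG-132 and basal cell wells; curves fitted.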

Assay [13] can be described thus: Quantitative high throughput screen for delayed death inhibitors of the malarial parasite plastid, 48 hour incubation (AID 488752). Also: nearly all actives have a fitted effect of over 65% in size. Also: potency is read from the fitted curve at half-maximal effect. Summed up: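 Erythrocytes infected with firefly luciferase-expressing P. falciparum (2% hematocrit, 0.1% parasitemia) cultured with compound for 48 h at 37 C, 5% CO2, in RPMI 1640/0.5% Albumax. Growth inhibition read as loss of luminescence.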

In assay [14] the target is Thioredoxin reductase 1, cytoplasmic (Rattus norvegicus) (UniProt O89049). Nature of the assay: qHTS Assay for Substrates of Mammalian Selenoprotein Thioredoxin Reductase 1 (TrxR1) (AID 488772).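 Also: NADPH fluorescence in the first read after selenite addition and not the 8 min delta; series mostly up to about 57 µM; a drop in NADPH fluorescence below the no-compound background marks a TrxR1 substrate.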 Summed up: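 Quantitative HTS in Tris-HCl buffer at pH 7.5 with EDTA and Tween-20, using rat TrxR1, 400 uM NADPH and 400 uM selenite (final). A fall in initial NADPH fluorescence relative to background marked substrate behaviour.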
Sequence of Thioredoxin reductase 1, cytoplasmic (Rattus norvegicus) (O89049 whole entry, looked up): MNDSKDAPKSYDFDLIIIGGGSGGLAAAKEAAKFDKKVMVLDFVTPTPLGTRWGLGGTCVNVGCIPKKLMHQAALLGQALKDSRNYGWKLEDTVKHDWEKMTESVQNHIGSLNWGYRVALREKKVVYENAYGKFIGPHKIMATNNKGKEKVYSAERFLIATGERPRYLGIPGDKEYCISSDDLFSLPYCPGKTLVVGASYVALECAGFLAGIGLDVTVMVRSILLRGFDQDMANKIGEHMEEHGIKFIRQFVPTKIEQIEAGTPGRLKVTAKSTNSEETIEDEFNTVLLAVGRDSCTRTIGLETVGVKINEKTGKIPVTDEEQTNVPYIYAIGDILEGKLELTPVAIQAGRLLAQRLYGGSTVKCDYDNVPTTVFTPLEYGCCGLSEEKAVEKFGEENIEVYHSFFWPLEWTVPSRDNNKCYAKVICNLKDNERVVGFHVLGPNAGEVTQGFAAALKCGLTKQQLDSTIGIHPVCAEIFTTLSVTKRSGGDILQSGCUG

Assay [15] shares this target. Nature of the assay: qHTS Assay for Inhibitors of Mammalian Selenoprotein Thioredoxin Reductase 1 (TrxR1) (AID 488773).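 Also: drop in NADPH fluorescence over an 8 min run after selenite addition; series mostly up to about 57 µM; nearly all actives have a fitted effect of over 40% in size.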 To be noted: Potency: inhibition. Summed up: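 Steps: enzyme (90 nM) plus NADPH (400 uM final), 5 min at ~22 deg C; compound added, 15 min; selenite (400 uM final) added; fluorescence followed for 8 min. Concentration-response curves derived from the normalized delta values.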

Assay [16] has as its target M-phase phosphoprotein 8 (Homo sapiens) (UniProt Q99549). The assay can be described thus: qHTS Validation Assay for Inhibitors for MPP8 Chromodomain Interactions with Methylated Histone Tails (AID 488949).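 Also: AlphaScreen signal from MPP8 chromodomain bound to biotinylated H3K9me3 peptide; top concentration of the series differs between compounds; nearly all actives have a fitted effect of over 55% in size.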 Summed up: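 AlphaScreen read-out: streptavidin donor and nickel chelate acceptor beads (final 10 ug/mL), 30 min in the dark at RT. Complex of 50 nM MPP8 and 50 nM b-H3(1-18)K9me3 peptide had been exposed to compounds for 30 min beforehand.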

The target of assay [17] is Chromobox protein homolog 1 (Homo sapiens) (UniProt P83916). Nature of the assay: qHTS Validation Assay for Inhibitors of HP1-beta Chromodomain Interactions with Methylated Histone Tails (AID 488953).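 Also: loss of AlphaScreen luminescence from HP1-beta binding biotinylated H3K9me3 peptide; series mostly up to about 110 µM; nearly all actives have a fitted effect of over 50% in size.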 Summed up:
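HP1-beta (50 nM) preformed 30 min with biotinylated H3(1-18)K9me3 peptide (50 nM) in PBS pH 7.4, 0.01% Tween-20. Compounds added for 30 min at room temperature. Complex disruption read by AlphaScreen with streptavidin donor/nickel chelate acceptor beads (10 ug/mL each).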

Assay [18] addresses Methanococcus maripaludis chaperonin (MmCpn) (UniProt Q6LX38). Nature of the assay: High-Throughput Screening for Modulators of Cytosolic Chaperonin Activity: MmCpn Primary Screen (AID 488978).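 Also: 50 nM MmCpn enzyme hydrolysing 30 µM ATP at 37 °C.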 Summed up:
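ADP formation read by HTRF Transcreener, 665/590 nm emission after 320 nm excitation. Enzyme: archaeal chaperonin at 50 nM final; substrate ATP 30 uM final; 10 min, 37C, after 5 min compound preincubation at RT.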

Records with an inconclusive call do not appear. Active and inactive are the calls of the source. Unless noted, calls follow the shape of the dose curve; as a rule, active = well fitted curve in the direction sought with a large enough effect; inconclusive = small, poorly fitted or top-dose-only effect, or another doubt; inactive = no such curve, though single readings can be large; an effect the other way counts as inactive or inconclusive.

Sequence of Methanococcus maripaludis chaperonin (MmCpn) (Q6LX38 1-543): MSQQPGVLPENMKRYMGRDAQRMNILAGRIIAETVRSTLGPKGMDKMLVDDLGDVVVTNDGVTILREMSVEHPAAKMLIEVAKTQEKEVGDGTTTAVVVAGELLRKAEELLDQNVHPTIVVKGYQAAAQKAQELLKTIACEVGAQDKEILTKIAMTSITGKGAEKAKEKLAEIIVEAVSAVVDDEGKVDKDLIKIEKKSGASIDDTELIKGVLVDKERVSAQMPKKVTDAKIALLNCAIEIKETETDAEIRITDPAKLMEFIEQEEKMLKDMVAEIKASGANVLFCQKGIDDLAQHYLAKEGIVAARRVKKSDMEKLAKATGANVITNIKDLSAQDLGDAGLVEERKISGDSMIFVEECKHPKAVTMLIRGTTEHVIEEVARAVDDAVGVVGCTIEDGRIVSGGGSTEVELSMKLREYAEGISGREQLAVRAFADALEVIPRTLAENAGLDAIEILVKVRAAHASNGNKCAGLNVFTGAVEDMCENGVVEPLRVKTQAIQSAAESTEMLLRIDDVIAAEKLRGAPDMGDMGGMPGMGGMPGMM
Sequence of Flap endonuclease 1 (Homo sapiens) (P39748 whole entry, looked up): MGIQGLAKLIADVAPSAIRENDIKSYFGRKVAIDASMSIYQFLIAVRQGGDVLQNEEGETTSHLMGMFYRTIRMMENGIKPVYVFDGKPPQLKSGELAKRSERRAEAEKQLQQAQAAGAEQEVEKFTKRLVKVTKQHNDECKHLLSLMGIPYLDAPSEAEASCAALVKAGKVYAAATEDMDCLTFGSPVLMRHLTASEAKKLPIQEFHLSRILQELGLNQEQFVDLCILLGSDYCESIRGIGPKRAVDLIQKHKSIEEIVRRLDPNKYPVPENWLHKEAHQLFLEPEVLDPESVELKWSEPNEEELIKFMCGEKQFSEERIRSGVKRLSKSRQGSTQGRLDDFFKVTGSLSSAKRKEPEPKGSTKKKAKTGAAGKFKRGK
Sequence of Ubiquitin carboxyl-terminal hydrolase 2 (Homo sapiens) (O75604 whole entry, looked up): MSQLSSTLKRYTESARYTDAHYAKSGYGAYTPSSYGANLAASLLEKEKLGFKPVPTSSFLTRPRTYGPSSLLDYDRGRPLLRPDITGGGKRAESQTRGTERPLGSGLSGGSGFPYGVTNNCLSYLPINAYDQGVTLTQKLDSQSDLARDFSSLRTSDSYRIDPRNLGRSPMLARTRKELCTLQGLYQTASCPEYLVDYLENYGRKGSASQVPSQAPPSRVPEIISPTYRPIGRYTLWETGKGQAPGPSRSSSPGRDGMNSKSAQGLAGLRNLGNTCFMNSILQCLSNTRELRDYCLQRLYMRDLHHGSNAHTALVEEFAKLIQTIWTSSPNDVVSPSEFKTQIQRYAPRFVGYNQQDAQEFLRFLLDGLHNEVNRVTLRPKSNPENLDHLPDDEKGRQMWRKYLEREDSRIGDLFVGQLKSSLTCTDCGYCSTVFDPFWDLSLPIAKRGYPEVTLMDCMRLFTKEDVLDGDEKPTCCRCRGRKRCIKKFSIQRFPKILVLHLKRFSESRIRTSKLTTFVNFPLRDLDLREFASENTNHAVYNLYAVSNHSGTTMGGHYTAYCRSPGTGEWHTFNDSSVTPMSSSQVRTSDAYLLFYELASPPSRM
Sequence of Chromobox protein homolog 1 (Homo sapiens) (P83916 whole entry, looked up): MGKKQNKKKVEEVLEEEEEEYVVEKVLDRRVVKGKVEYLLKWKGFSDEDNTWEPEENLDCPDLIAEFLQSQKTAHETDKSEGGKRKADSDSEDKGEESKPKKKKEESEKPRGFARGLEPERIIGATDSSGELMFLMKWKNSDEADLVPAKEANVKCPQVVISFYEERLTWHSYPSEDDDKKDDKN
Sequence of DNA polymerase III PolC-type (Bacillus subtilis (strain 168)) (P13267 whole entry, looked up): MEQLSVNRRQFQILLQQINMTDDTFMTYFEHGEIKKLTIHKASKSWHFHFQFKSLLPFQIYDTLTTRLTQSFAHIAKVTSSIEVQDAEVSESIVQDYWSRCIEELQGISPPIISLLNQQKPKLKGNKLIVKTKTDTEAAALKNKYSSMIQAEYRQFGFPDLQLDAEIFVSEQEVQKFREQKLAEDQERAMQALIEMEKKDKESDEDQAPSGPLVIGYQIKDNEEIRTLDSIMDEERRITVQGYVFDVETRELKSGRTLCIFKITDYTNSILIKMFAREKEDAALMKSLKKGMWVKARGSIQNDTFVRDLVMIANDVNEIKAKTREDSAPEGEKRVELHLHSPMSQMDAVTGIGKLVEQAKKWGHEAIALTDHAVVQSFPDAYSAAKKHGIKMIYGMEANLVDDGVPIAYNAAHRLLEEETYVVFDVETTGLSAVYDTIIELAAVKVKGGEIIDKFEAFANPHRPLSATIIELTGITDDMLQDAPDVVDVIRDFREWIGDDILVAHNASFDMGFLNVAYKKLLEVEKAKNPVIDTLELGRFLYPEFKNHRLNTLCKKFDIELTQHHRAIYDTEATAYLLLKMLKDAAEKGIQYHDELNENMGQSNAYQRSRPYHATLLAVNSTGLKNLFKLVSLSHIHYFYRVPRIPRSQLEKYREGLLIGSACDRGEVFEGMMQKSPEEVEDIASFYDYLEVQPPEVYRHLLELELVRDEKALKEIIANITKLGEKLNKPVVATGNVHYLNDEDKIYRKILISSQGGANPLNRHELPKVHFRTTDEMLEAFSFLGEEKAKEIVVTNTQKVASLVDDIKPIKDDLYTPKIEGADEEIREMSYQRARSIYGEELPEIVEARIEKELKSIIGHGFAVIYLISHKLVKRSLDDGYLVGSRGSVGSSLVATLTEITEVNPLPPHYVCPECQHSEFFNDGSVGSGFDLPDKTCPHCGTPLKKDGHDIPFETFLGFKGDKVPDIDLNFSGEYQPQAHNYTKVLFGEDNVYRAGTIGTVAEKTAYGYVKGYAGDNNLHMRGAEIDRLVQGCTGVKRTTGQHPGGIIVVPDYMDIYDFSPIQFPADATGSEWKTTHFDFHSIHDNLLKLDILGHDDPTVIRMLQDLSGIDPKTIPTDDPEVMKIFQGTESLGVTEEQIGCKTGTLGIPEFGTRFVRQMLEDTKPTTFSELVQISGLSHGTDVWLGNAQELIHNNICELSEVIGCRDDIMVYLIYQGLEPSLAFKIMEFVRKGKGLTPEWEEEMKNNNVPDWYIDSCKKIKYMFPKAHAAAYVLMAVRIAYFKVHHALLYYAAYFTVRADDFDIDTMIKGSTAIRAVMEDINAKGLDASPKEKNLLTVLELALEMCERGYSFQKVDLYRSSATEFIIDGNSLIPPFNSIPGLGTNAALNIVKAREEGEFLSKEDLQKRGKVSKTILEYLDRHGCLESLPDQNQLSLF
Sequence of Beta-2 adrenergic receptor (Homo sapiens) (P07550 whole entry, looked up): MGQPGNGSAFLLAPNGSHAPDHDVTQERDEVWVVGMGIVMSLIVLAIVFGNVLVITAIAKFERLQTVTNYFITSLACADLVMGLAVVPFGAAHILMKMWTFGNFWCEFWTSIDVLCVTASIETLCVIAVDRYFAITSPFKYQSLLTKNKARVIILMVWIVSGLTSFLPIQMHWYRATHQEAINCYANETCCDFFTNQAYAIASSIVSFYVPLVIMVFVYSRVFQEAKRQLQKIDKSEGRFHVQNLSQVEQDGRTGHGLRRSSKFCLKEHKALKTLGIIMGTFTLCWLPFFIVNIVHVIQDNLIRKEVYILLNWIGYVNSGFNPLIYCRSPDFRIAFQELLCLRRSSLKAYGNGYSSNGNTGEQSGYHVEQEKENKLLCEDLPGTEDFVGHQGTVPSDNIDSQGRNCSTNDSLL

For `CN(C)S(=O)(=O)c1ccc2c(c1)/C(=C/c1cc3c([nH]1)CCCC3)C(=O)N2`, the Potency entry in assay [1], in [2], in assay [3], in [4], in [7] and in assay [9] was “inactive” in each case. Besides, the compound was classed as inactive in assay [5] and in assay [6]. Also, in [8], the Potency was 3.7 µM (active).
Consider `NCCC1CCCC(CCN)N1` (centres undefined), for which the Potency entry in [1], in assay [10], in [11], in assay [3], in [4] and in assay [8] was “inactive” each time. Also, the Potency entry in assay [13], in [15], in assay [16] and in assay [17] was “inactive” in each case. For the same compound, the compound was called inactive in assay [5], in assay [12], in [6], in assay [14] and in [18].
As to `c1ccc2c(c1)CCC[C@H]2Nc1nc2ccccc2[nH]1`, the Potency entry in [1], in [2], in assay [10], in assay [3], in [4] and in [7] was “inactive” throughout. Also, the Potency result in [15], in assay [9] and in assay [16] was “inactive” each time. Moreover, the result in [5], in assay [12], in assay [6] and in assay [18] was inactive.
As for `c1ccc(C(NCc2cccnc2)(c2ccccc2)c2ccccc2)cc1`, the Potency result in assay [1], in assay [2], in assay [10], in assay [3], in assay [4] and in assay [7] was “inactive” each time. Besides, the Potency entry in assay [15], in [9], in [16] and in assay [17] was “inactive” each time. In addition, the result in assay [5], in assay [6], in [14] and in assay [18] was inactive.
Turning to `N#Cc1cc([N+](=O)[O-])c2sc(C(N)=O)[n+]([O-])c2c1`, the Potency in [1] was 18.5 µM (active). For the same compound, the Potency entry in assay [3], in assay [4], in assay [15], in assay [9] and in assay [16] was “inactive” throughout. Also, the compound was classed as inactive in assay [5], in [6], in assay [14] and in [18].
`Cc1cccc(C2CN(C)CCc3c2cc(O)c(O)c3Cl)c1` (centres undefined): the Potency result in assay [1], in [2], in assay [11], in assay [3], in assay [4] and in assay [15] was “inactive” each time. Besides, the Potency entry in assay [9] and in assay [16] was “inactive” throughout. The call in [5], in assay [12], in [6], in assay [14] and in assay [18] was inactive. Further, the Potency in [8] was 4.65 µM (active).
As for `N=S(=O)(O)Cc1noc2ccccc12`, the Potency result in assay [1], in assay [10], in [11], in [3], in assay [4] and in assay [7] was “inactive” throughout. Further, the Potency result in assay [8], in [15], in [9], in assay [16] and in assay [17] was “inactive” each time. For the same compound, the compound was classed as inactive in [5], in assay [12], in [6], in assay [14] and in [18].
`Cc1cc(Cn2cnc3c2C[C@@H](C(=O)O)N(C(=O)C(c2ccccc2)c2ccccc2)C3)ccc1N`: the Potency result in [1], in assay [2], in assay [10], in assay [3], in assay [4] and in assay [7] was “inactive” each time. The Potency entry in [15], in assay [9] and in assay [16] was “inactive” each time. The result in assay [5], in assay [12], in assay [6], in assay [14] and in assay [18] was inactive.
For the compound `Nc1ccc(N2C(=O)c3ccccc3C2=O)c(Cl)c1`, the Potency entry in [1], in assay [10], in assay [11], in assay [3], in assay [4] and in assay [8] was “inactive” in each case. In addition, the Potency entry in assay [13], in [15], in assay [9], in [16] and in assay [17] was “inactive” in each case. In addition, the call in [5], in [12], in assay [14] and in assay [18] was inactive.
For the compound `CCC1(O)CC2CN(CCc3c([nH]c4ccccc34)[C@@](C(=O)OC)(c3cc4c(cc3OC)N(C)C3[C@]45CCN4CC=C[C@@](CC)([C@@H](OC(C)=O)[C@]3(O)C(=O)OC)[C@H]45)C2)C1` (some centres undefined), the Potency in assay [11] was 0.0501 µM (active); in assay [8] it was 0.522 µM (active); in assay [13], 0.586 µM (active). The Potency entry in [3], in assay [4], in [7], in [9] and in assay [16] was “inactive” each time. In addition, the compound was classed as inactive in assay [5], in assay [6] and in [18].
In the case of `CCCCCCCC/C=C\CCCCCCCC(=O)NCCc1ccc(O)c(O)c1`, the Potency in [2] is 5.21 µM (active); in assay [10], 3.69 µM (active); in [4], 18.9 µM (active); in assay [8], 14.7 µM (active); in assay [13], 13.1 µM (active). The Potency entry in assay [3], in [9] and in assay [16] was “inactive” throughout. Moreover, the compound was called inactive in assay [5] and in [6].
Turning to `NC(=O)CC[C@H](N)C(=O)O`, the Potency entry in assay [2], in [10], in assay [11], in assay [3], in assay [4] and in [13] was “inactive” throughout. Also, the Potency result in [15], in assay [9] and in assay [17] was “inactive” throughout. The call in assay [5], in [12], in assay [6], in [14] and in assay [18] was inactive.
As for `S=C(S)N1CCCC1`, the Potency entry in assay [3], in [4], in [15] and in assay [9] was “inactive” in each case. In addition, the compound was called inactive in assay [5], in assay [12], in assay [6], in assay [14] and in assay [18].
